Shown are actives, neighbours in structure and some others; about 7.1% of the full set was active somewhere.
MCF10A rerep: inducers of DNA re-replication in MCF 10A breast cells; MCF 10A DNA re-replication, Hoechst nuclear intensity, 48 h; Potency, µM (doses to about 46.1 µM), for the others: top-dose activity, positive = re-replication, hits mostly activators; 2.9% of 350,000 active; AID 624296; also: potency is read from the fitted curve at half-maximal effect; % of control where 0% means no effect; nearly all actives have a fitted effect of over 50% in size
ATXN viability: reduces viability in counter-screen for ATXN expression inhibitors | S2 cells (HEK-293 line with an ATXN2-luciferase reporter) viability, CellTiter-Fluor protease fluorescence, 24 h | Potency, µM (highest dose often 56.7 µM), most hits filed as cytotoxic | 0.49% of 400,000 active | AID 651635; also: potency is read from the fitted curve at half-maximal effect; nearly all actives have a fitted effect of over 40% in size
PINK1 modulator: changes PINK1 expression. AID 624263. Potency, µM (titrated, usually from 76.6 µM), for inactives: at the highest dose activation (PINK1 increase), usual class: activators. 0.2% of 410,000 active. PINK1 immunofluorescence, high-content cytometry, 24 h; active = well fitted activation curve with a large enough effect; inconclusive = small, poorly fitted or top-dose-only effect; cell line not stated here; also: potency is read from the fitted curve at half-maximal effect; % of control where 0% means no effect; nearly all actives have a fitted effect of over 65% in size
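PINK1 protein level read as immunofluorescence by microplate cytometer in a fixed, stained stable cell line after 24 h exposure to five compound concentrations, with CCCP as control.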
SW480 rerep: inducers of DNA re-replication in SW480 colon cancer cells | AID 624297 | Potency, µM (series often up to 46.1 µM), inactives show top-dose re-replication activation, hits mostly activators | SW480 DNA re-replication, Hoechst DNA content imaging, 48 h | 1.8% of 340,000 active; also: potency is read from the fitted curve at half-maximal effect; % of control where 0% means no effect; nearly all actives have a fitted effect of over 55% in size
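Treated cells incubate 48 hr (37 C, 5% CO2), are stained 40 min with Hoechst, and nuclear fluorescence is enumerated; a rise in nuclei with high DNA signal marks re-replication.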
IL-1B inflam inh: blocks inflammasome-driven IL-1 beta release; THP-1 LPS/ATP IL-1B secretion, AlphaLISA, 16 h; stronger effect = lower value; activity change, % at 57.5 µM; 4.7% of 360,000 active; in the data active = activity change below about -50%; inconclusive = mostly about -30% to -49%; also: % is scaled to controls: 0 for no effect and ±100 for the full control effect
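Secreted IL-1B measured by AlphaLISA bead assay after 16 h compound exposure of THP-1 cells; compounds (final up to 57.5 uM) added 1 h before LPS (250 ng/mL) and ATP (1.25 mM) stimulation; lower signal means less secretion.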
ATXN2 expr inh: inhibitors of ATXN2 expression. HEK-293 ATXN2-luciferase reporter, luminescence, 24 h. Potency, µM (series often up to 57 µM), inactives show at the top dose activity change, negative = inhibition, usual class: inhibitors. 0.72% of 360,000 active; also: potency is read from the fitted curve at half-maximal effect; % is scaled to controls: 0 for no effect and ±100 for the full control effect; nearly all actives have a fitted effect of over 55% in size
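qHTS (up to 57 uM final) was run with 24 h compound exposure of reporter cells at 37 °C. Each well was multiplexed: SteadyGlo luminescence measured ATXN2-luciferase expression after a fluorogenic Gly-Phe-AFC viability readout (25 uM final).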
The depositor's hits bear a star; [ ] = another dose, or the depositor's remark. Unless noted, calls follow the shape of the dose curve; as a rule, active = well fitted curve in the direction sought with a large enough effect; inconclusive = small, poorly fitted or top-dose-only effect, or another doubt; inactive = no such curve, though single readings can be large; an effect the other way counts as inactive or inconclusive.

Results for O=C(NCC(c1cccs1)S(=O)(=O)c1cccs1)c1c(F)cccc1F (centres undefined) ?
ATXN viability: inactive; PINK1 modulator: 0.7%; ATXN2 expr inh: 0.8%

How did C=CCn1c(O)c(C=Nc2ccccc2)sc1=S do in these assays?
MCF10A rerep: -0.8%; ATXN viability: inactive; PINK1 modulator: 6.0%; SW480 rerep: 19.5%; IL-1B inflam inh: -14.0; ATXN2 expr inh: 48.7%

How did CCN1C(=O)[C@H]2[C@@H](c3ccc(-c4ccc(F)cc4)c(OC)c3)N[C@@](Cc3ccccc3)(C(=O)OC)[C@H]2C1=O do in these assays?
MCF10A rerep: 0.5%; ATXN viability: inactive; PINK1 modulator: 3.3%; SW480 rerep: -30.0%; IL-1B inflam inh: -61.8*; ATXN2 expr inh: -10.0%

Results for COc1ccc(NS(=O)(=O)c2ccc(NC(=S)NC(=O)/C=C/c3ccccc3)cc2)nn1 ?
MCF10A rerep: 17.6%; ATXN viability: inactive; PINK1 modulator: 1.6%; SW480 rerep: -2.0%; IL-1B inflam inh: -61.5*; ATXN2 expr inh: 0.8%

What do the screens show for `Cc1ccc(/C=C/C(=O)c2cc(Br)ccc2OC(=O)c2ccco2)cc1`?
MCF10A rerep: 16.4µM*; ATXN viability: inactive; PINK1 modulator: 7.9%; SW480 rerep: inconclusive; IL-1B inflam inh: -14.0; ATXN2 expr inh: -4.0%

How did CCC1CN(CCNC(=O)c2ccc3c(c2)OCO3)Cc2cc(OC)ccc2O1 (centres undefined) do in these assays?
ATXN viability: inactive; PINK1 modulator: 0.3%

How did CCOC(=O)C1CCCN(C(=O)c2cccc(S(=O)(=O)N(C)c3c(C)n(C)n(-c4ccccc4)c3=O)c2)C1 (centres undefined) do in these assays?
MCF10A rerep: -34.9%; ATXN viability: inactive; PINK1 modulator: -0.6%; SW480 rerep: inconclusive; IL-1B inflam inh: inactive; ATXN2 expr inh: 2.3%

What do the screens show for `O=C(CCCN1C(=O)/C(=C\c2ccccc2)SC1=S)Nc1cccc(C(=O)O)c1`?
MCF10A rerep: -6.0%; ATXN viability: inactive; PINK1 modulator: 0.5%; SW480 rerep: 5.9%; IL-1B inflam inh: -1.7; ATXN2 expr inh: 13.5%

How did CC(=O)NCCCN(Cc1ccc(Cl)c(Cl)c1)c1ccc(Br)cn1 do in these assays?
PINK1 modulator: 4.0%

How did CCOc1cccc(C(=O)Nc2ccc(N(CC)CC)cc2)c1 do in these assays?
MCF10A rerep: 18.4µM*; ATXN viability: inconclusive; PINK1 modulator: 0.1%; SW480 rerep: 18.4µM*; IL-1B inflam inh: -14.1; ATXN2 expr inh: 4.0%

Results for O=C(c1ccc2c(c1)OCO2)C1CCCN(Cc2cc(F)ccc2-n2cccn2)C1 (centres undefined) ?
MCF10A rerep: -2.2%; ATXN viability: inactive; PINK1 modulator: -1.3%; SW480 rerep: -3.1%; IL-1B inflam inh: 6.4; ATXN2 expr inh: 22.9%

Results for O=c1c2c3c(sc2nc(NCCO)n1Cc1ccco1)CCCCC3 ?
MCF10A rerep: inconclusive; ATXN viability: inactive; PINK1 modulator: -0.5%; SW480 rerep: -1.8%; IL-1B inflam inh: -6.9; ATXN2 expr inh: 36.4%

Results for COC(=O)c1ccccc1NC(=O)Cn1ncc2c(C)n(Cc3ccc(F)cc3)c(C)c2c1=O ?
PINK1 modulator: 0.1%

What do the screens show for `CCN(C(=O)COC(=O)/C=C/c1ccco1)c1c(N)n(Cc2ccccc2)c(=O)[nH]c1=O`?
MCF10A rerep: -6.2%; ATXN viability: inactive; PINK1 modulator: 1.4%; SW480 rerep: -3.8%; IL-1B inflam inh: -4.5; ATXN2 expr inh: 8.3%

How did COc1cccc(-c2sc3ccc(OC)cc3c2-c2ccc(OCCN(C)C)cc2)c1 do in these assays?
MCF10A rerep: inconclusive; ATXN viability: inconclusive; PINK1 modulator: -0.8%; SW480 rerep: -35.8%; IL-1B inflam inh: -62.0*; ATXN2 expr inh: inconclusive

What do the screens show for `CCOc1ccc(C(F)(F)F)cc1NC(=O)COc1ccc(C(F)(F)F)cc1[N+](=O)[O-]`?
MCF10A rerep: 5.2%; ATXN viability: inactive; PINK1 modulator: 0.2%; SW480 rerep: -0.9%; IL-1B inflam inh: -7.8; ATXN2 expr inh: -9.8%

Results for CN1CCN(C(=O)CCCN2C(=O)/C(=C/c3ccc(Cl)cc3)SC2=S)CC1 ?
MCF10A rerep: inconclusive; ATXN viability: inconclusive; PINK1 modulator: 5.1%; SW480 rerep: -2.7%; IL-1B inflam inh: -3.6; ATXN2 expr inh: 4.9%

How did CCOC(=O)c1c(C)n(C(=O)c2ccco2)c(=O)n1C(=O)c1ccco1 do in these assays?
MCF10A rerep: 7.7%; ATXN viability: inactive; PINK1 modulator: 0.8%; SW480 rerep: -3.5%; IL-1B inflam inh: -68.3*; ATXN2 expr inh: -8.8%
